The results in this text go back to PubChem BioAssay.

Assay [1] can be described thus: P. berghei load reduction in hepatocytes – cell-based, HepG2, luciferase luminescence, HepG2 viability, primary screen (AID 624349; in the data active = parasite load remaining mostly below about 12%, no sharp cut-off; inactive = mostly above about 10%;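 note: 100% = mean of DMSO negative control wells on the same plate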). The conditions noted are these: P. berghei liver stage in HepG2, luciferase luminescence, concentration not given here; parasite load remaining: stronger effect = lower value; viability: measured here: HepG2 viability without parasites.
The subject of assay [2] is Neuropilin-2 / VEGF-C interaction (human). Briefly: small molecules blocking Neuropilin-2/VEGF-C interaction – biochemical, microplate binding format, z-score (AID 743281; call rule not given here). The conditions noted are these: microplate NRP2/VEGF-C binding assay; stronger effect = lower value.
The nature of assay [3]: modulation of C. elegans fzo-1 (AID 1259413; call rule not given here;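 note: fzo-1 mutant C. elegans worms in liquid wells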). Conditions: C. elegans fzo-1 modulator screen, mean read-out; stronger effect = higher value.
Another assay deals with F380Y. Briefly: BK channel mutant inhibitors and activators – cell-based, U2OS BacMam, thallium flux, beta subunits, selectivity assay, profiling panel (AID 1259406).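 Note: initial slope of Thallos dye fluorescence rise after thallium is added; log ratio against the mean of 0.3% DMSO vehicle wells on the same plate.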 Conditions: U2OS BacMam BK variants, at 30 µM.
The test system of another assay is F380Y/beta1. The assay is described as above. Conditions: U2OS BacMam BK variants, at 30 µM.
For another assay, the system named is F380Y/beta2Delta. Described as above. The conditions noted are these: U2OS BacMam BK variants, at 30 µM.
A further assay relates to F380Y/beta4. Described as above. The conditions noted are these: U2OS BacMam BK variants, at 30 µM.
In assay [4] the target is Calcium-activated potassium channel subunit alpha-1 (Homo sapiens) + Leucine-rich repeat-containing protein 26 (Homo sapiens) (UniProt Q12791+Q2I0M4). Described as above. Conditions: U2OS BacMam BK variants, F380Y/Slo1WT/gamma1, at 30 µM.
A further assay relates to R275C. The assay is described as above. The conditions noted are these: U2OS BacMam BK variants, at 30 µM.
The test system of another assay is R275C/beta1. The assay is described as above. The conditions noted are these: U2OS BacMam BK variants, at 30 µM.
The test system of the next assay is R275C/beta2Delta. The description is as above. Conditions: U2OS BacMam BK variants, at 30 µM.
Another assay has as its system R275C/beta4. Described as above. Conditions: U2OS BacMam BK variants, at 30 µM.
Another assay concerns R275C/Slo1WT/beta2. The assay is described as above. Conditions: U2OS BacMam BK variants, at 30 µM.
The nature of assay [5]: signal quenchers or enhancers, Cy5 substrate/SSB – biochemical, NIH Clinical Collection, E. coli SSB, artefact control for HCV NS3 helicase inhibitor project (AID 743268; call rule not given here). The conditions noted are these: Cy5-oligo bound E. coli SSB, fluorescence interference.
For assay [6], the system named is Hepatitis C virus NS3 helicase. Briefly: blockers of NS3h binding to DNA – biochemical, fluorescence polarization, NIH Clinical Collection, primary screen (AID 743270; call rule not given here). The conditions noted are these: NS3 helicase binding to Cy5-dT15 DNA, stronger effect = higher value, concentration not given here.
Assay [7] concerns the target Single-stranded DNA-binding protein (Escherichia coli (strain K12)) (UniProt P0AGE0). Briefly: SSB-ssDNA binding inhibitors – biochemical, fluorescence polarization, NIH Clinical Collection, counter-screen for HCV NS3 helicase inhibitor project (AID 743271; in the data active = inhibition above about 28%). Conditions: E. coli SSB-DNA binding, stronger effect = higher value, concentration not given here. A general note: In fluorescence polarisation assays a small probe gives low polarisation when free and higher when bound to something large.

Assay [8] is described as follows: compounds distorting NS3 helicase fluorescence signal – biochemical, NIH Clinical Collection, artefact control for HCV NS3 helicase inhibitor project (AID 743272; call rule not given here;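 note: HCV NS3 helicase with a Cy5 labelled single stranded DNA probe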). Conditions: fluorescence interference counterscreen, HCV NS3 helicase assay; stronger effect = lower value.
A short description of assay [9]: viability loss with induced miR-34 in A549 – imaging, A549 dox-inducible miR-34, nuclei and caspase counts, primary screen (AID 1347080;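 active = compounds whose cell count with miR-34 switched on is under 0.7 times the count with it off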). Conditions: A549 miR-34 inducible, Hoechst nuclei count, 48 h.
A short description of assay [10]: galactose survival enhancers in mitochondrial complex I cybrids – cell-based, galactose medium, ATP luminescence, primary screen (AID 1645843;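 active = z-score of at least 1.8 in each of two replicates, scored against plate mean and spread of sample wells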;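 note: positive z means more ATP and so rescue of galactose-driven cybrid death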). Conditions: complex I mutant cybrid cells, 72 h, stronger effect = higher value.
The nature of assay [11]: MELAS cybrid and Rieske KO viability enhancers – cell-based, MELAS cybrids, Rieske KO mouse fibroblasts, CellTiter-Glo, primary screen (AID 1508586;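 active = mean z-score across replicates of 1.96 or higher in either the MELAS or the Rieske mutant cell line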;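 note: z relative to plate mean and SD of compound and empty wells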). The conditions noted are these: low glucose. (In general: Cellular ATP, detected with luciferase, serves as a proxy for viable cell number.)
Where [12] appears, read: stronger effect = lower value, cell number ratio, induced over uninduced.
Where [13] appears, read: measured here: relative caspase fold change +Dox/-Dox.
[14] abbreviates: measured here: total cells with miR-34 induction, stronger effect = lower value.
Setting [15] is: measured here: total cells without miR-34 induction.
The mark [16] stands for this setting: MELAS cybrid survival, CellTiter-Glo 48 h, stronger effect = higher value.
Setting [17] is: Rieske KO mouse fibroblast survival, CellTiter-Glo 72 h.

Values joined by “and” are separate entries in the source; they are usually repeats but may differ in a detail not shown here. Equal entries are not always repeated. Active and inactive are the calls of the source.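 Rule for the calls, unless noted: active = thallium flux through the channel raised or lowered by more than 3 SD from vehicle-only wells, actives on both sides; inactive = the rest.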

One may read the viability as a read-out of living cells in per cent, often relative to untreated cells. As a reminder, the inhibition is the change of the read-out against control, counted positive when it falls.

Sequence of Calcium-activated potassium channel subunit alpha-1 (Homo sapiens) + Leucine-rich repeat-containing protein 26 (Homo sapiens) (Q2I0M4 whole entry, looked up, one chain of several): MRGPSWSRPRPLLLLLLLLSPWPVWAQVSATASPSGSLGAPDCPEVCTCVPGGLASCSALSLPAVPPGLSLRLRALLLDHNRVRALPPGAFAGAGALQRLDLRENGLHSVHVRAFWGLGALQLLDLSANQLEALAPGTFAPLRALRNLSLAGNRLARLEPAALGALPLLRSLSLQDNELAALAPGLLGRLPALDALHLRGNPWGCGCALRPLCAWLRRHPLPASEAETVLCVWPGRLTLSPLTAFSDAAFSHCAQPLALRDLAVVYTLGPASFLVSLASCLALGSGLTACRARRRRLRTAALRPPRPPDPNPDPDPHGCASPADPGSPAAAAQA

Consider `O=C(O)COCCN1CCN([C@H](c2ccccc2)c2ccc(Cl)cc2)CC1`, for which, in [1], the parasite load remaining is 91.6% (inactive). Further, the viability in assay [1] was found to be 73.9%. Moreover, the z-score in [2] is -0.677 (inactive). In assay [3], the mean signal is 261 (inactive). Besides, the log fold change Tl+ flux in the assay with F380Y was 0.0476 (inactive); with F380Y/beta1 it was 0.0381 (inactive); in the assay with F380Y/beta2Delta it was 0.0598 (inactive); in the assay on F380Y/beta4 it was -0.027 (inactive); in assay [4], 0.0629 (inactive); in the assay with R275C, -0.011 (inactive). Further, the log fold change Tl+ flux in the assay with R275C/beta1 was 0.122 (active); with R275C/beta2Delta it was 0.083 (inactive); with R275C/beta4, 0.0472 (inactive); in the assay with R275C/Slo1WT/beta2, 0.0404 (inactive).
For `CO[C@H]1/C=C/O[C@@]2(C)Oc3c(C)c(O)c4c(O)c(c(C=NN5CCN(C)CC5)c(O)c4c3C2=O)NC(=O)/C(C)=C\C=C\[C@H](C)[C@H](O)[C@@H](C)[C@@H](O)[C@@H](C)[C@H](OC(C)=O)[C@@H]1C`, the parasite load remaining in assay [1] is 23.7% (inactive). Further, the viability in assay [1] is 94.3%. Also, the figures for the fluorescence ratio in [5] and in assay [8] were 0.107 (active) and 0.87 (inactive), respectively. The inhibition in assay [6] was -3.18% (inactive); in assay [7], 3.34% (inactive). The fold change was 0.888 (inactive) in assay [9] (setting [12]) and 2.93 in assay [9] (setting [13]). Besides, the cell count in assay [9] (setting [14]) is 9180; in assay [9] (setting [15]), 10300. For the same compound, the z-score in assay [10] is -1.41 (inactive). The log fold change Tl+ flux in the assay on F380Y was 0.0886 (inactive); in the assay with F380Y/beta1, -0.0407 (inactive); with F380Y/beta2Delta it was 0.125 (active); with F380Y/beta4 it was 0.0159 (inactive); in [4] it was -0.0449 (inactive); in the assay with R275C, -0.067 (inactive). The log fold change Tl+ flux in the assay on R275C/beta1 is 0.00744 (inactive); in the assay with R275C/beta2Delta, -0.0205 (inactive); in the assay on R275C/beta4, 0.0765 (inactive); in the assay with R275C/Slo1WT/beta2 it was -0.0151 (inactive).
As to `CCCc1nc(C(C)(C)O)c(C(=O)O)n1Cc1ccc(-c2ccccc2-c2nn[nH]n2)cc1`, the parasite load remaining in assay [1] is 103% (inactive). The viability in assay [1] amounted to 69%. Further, the figures for the fluorescence ratio in assay [5] and in [8] were 1.02 (inactive) and 0.93 (inactive), respectively. Also, the inhibition in assay [6] is 1.19% (inactive); in assay [7], -0.1% (inactive). Besides, the fold change is 0.897 (inactive) and 0.859 (inactive) in assay [9] (setting [12]); 2.28 and 0.39 in assay [9] (setting [13]). Further, the cell count in assay [9] (setting [14]) was 9480 and 8420; in [9] (setting [15]), 10600 and 9810. Moreover, the z-score in assay [11] (setting [16]) is 0.347 (inactive); in [11] (setting [17]), -0.184; in [10] it was 0.54 (inactive) and -0.09 (inactive). Also, the log fold change Tl+ flux in the assay on F380Y was -0.0187 (inactive); with F380Y/beta1, 0.00703 (inactive); in the assay on F380Y/beta2Delta, 0.0323 (inactive); in the assay with F380Y/beta4, -0.0244 (inactive); in assay [4], 0.0466 (inactive); in the assay on R275C, 0.0686 (inactive). In addition, the log fold change Tl+ flux in the assay with R275C/beta1 is 0.00561 (inactive); with R275C/beta2Delta it was 0.0191 (inactive); in the assay with R275C/beta4, -0.0131 (inactive); in the assay on R275C/Slo1WT/beta2, -0.0157 (inactive).
As for `CC(C(O)c1ccc(O)cc1)N1CCC(Cc2ccccc2)CC1` (stereo not drawn), the fluorescence ratio in [5] is 1.03 (inactive); in assay [8] it was 0.98 (inactive). Further, the inhibition in assay [6] was -6.73% (inactive); in [7] it was -4.72% (inactive). The z-score in assay [2] is -0.156 (inactive); in [11] (setting [16]), -0.121 (inactive) and -0.969 (inactive) and -0.489 (inactive); in assay [11] (setting [17]) it was -0.18 and -0.279 and 1.18; in assay [10] it was -1.16 (inactive) and -1.04 (inactive) and -0.25 (inactive). Also, the mean signal in assay [3] was 233 (inactive). Moreover, the log fold change Tl+ flux in the assay with F380Y is 0.0449 (inactive); in the assay on F380Y/beta1 it was -0.0111 (inactive); in the assay on F380Y/beta2Delta, 0.00326 (inactive); in the assay with F380Y/beta4, 0.0228 (inactive); in assay [4], -0.0962 (active); in the assay on R275C it was -0.193 (active). For the same compound, the log fold change Tl+ flux in the assay on R275C/beta1 was -0.0365 (inactive); with R275C/beta2Delta, -0.218 (active); in the assay on R275C/beta4 it was -0.0303 (inactive); in the assay on R275C/Slo1WT/beta2, 0.00646 (inactive).
For `CCN(CC)C(=O)[C@]1(c2ccccc2)C[C@@H]1CN`, in assay [1], the parasite load remaining was 94.6% (inactive). Besides, the viability in assay [1] was 71.3%. The results for the fluorescence ratio in [5] and in assay [8] were 1.07 (inactive) and 1.06 (inactive), respectively. Moreover, the inhibition in assay [6] was 1.98% (inactive); in assay [7] it was -3.18% (inactive). The z-score in assay [2] was -0.224 (inactive); in assay [11] (setting [16]), -0.406 (inactive); in [11] (setting [17]), -0.158. Further, the mean signal in assay [3] is 248 (inactive). Moreover, the log fold change Tl+ flux was 0.0604 (inactive) with F380Y; 0.0284 (inactive) in the assay on F380Y/beta1; -0.038 (inactive) in the assay with F380Y/beta2Delta; 0.00308 (inactive) in the assay on F380Y/beta4; 0.0521 (inactive) in assay [4]; -0.00612 (inactive) in the assay on R275C. Also, the log fold change Tl+ flux with R275C/beta1 was -0.0552 (inactive); in the assay on R275C/beta2Delta, -0.0341 (inactive); with R275C/beta4, 0.0155 (inactive); in the assay on R275C/Slo1WT/beta2, 0.0022 (inactive).
As for `C[n+]1ccccc1C=NO`, the parasite load remaining in [1] is 51.7% (inactive). Moreover, the viability in assay [1] amounted to 127%. In addition, the figures for the fold change in [9] (setting [12]) and in assay [9] (setting [13]) were 0.861 (inactive) and 4.73, respectively. Also, the cell count in [9] (setting [14]) turned out to be 11500; in [9] (setting [15]), 13300. Moreover, the log fold change Tl+ flux with F380Y was -0.0173 (inactive); with F380Y/beta1, 0.0118 (inactive); with F380Y/beta2Delta, -0.00109 (inactive); in the assay on F380Y/beta4, -0.0377 (inactive); in [4] it was -0.000474 (inactive); with R275C it was -0.00984 (inactive). In addition, the log fold change Tl+ flux is 0.0135 (inactive) in the assay with R275C/beta1, 0.00623 (inactive) with R275C/beta2Delta, -0.0487 (inactive) with R275C/beta4 and -0.0159 (inactive) in the assay with R275C/Slo1WT/beta2.
As for `COCCCCC(=NOCCN)c1ccc(C(F)(F)F)cc1`, the parasite load remaining in [1] was 46.6% (inactive). For the same compound, the viability in assay [1] turned out to be 56.9%. The fluorescence ratio in assay [5] was 0.97 (inactive); in assay [8], 0.89 (inactive). The inhibition in [6] is -1.98% (inactive); in assay [7] it was -0.1% (inactive). Besides, the fold change was 0.929 (inactive) and 0.879 (inactive) and 0.949 (inactive) in assay [9] (setting [12]); 2.57 and 0.586 and 0.773 in assay [9] (setting [13]). For the same compound, the cell count was 7760 and 8160 and 6370 in assay [9] (setting [14]); 8360 and 9280 and 6710 in assay [9] (setting [15]). Further, the z-score in assay [11] (setting [16]) is 0.785 (inactive) and -0.408 (inactive); in assay [11] (setting [17]) it was 0.468 and -0.05; in assay [10], -0.79 (inactive) and -1.17 (inactive). In addition, the log fold change Tl+ flux with F380Y was -0.0607 (inactive); in the assay with F380Y/beta2Delta, -0.0598 (inactive); in assay [4], -0.0791 (inactive); with R275C, -0.0449 (inactive); in the assay on R275C/beta1, 0.0249 (inactive); in the assay on R275C/beta2Delta, 0.0321 (inactive).
In the case of `O=C1NC(=O)N(C2CC(O)C(CO)O2)CC1F` (stereo not drawn), the mean signal in assay [3] was 241 (inactive).
